Laboratory results taken from article PMC5540273 (PLoS ONE, 2017).

Columns and labels:
Conditions in all cases: concentration: 1 μM, replicates: in singlicate; n = 1
EPHB2 = tested on: EPHB2
EPHB3 = tested on: EPHB3
EPHB4 = tested on: EPHB4
EPHB6 = tested on: EPHB6
ERBB2 = tested on: ERBB2
ERBB3 = tested on: ERBB3
ERBB4 = tested on: ERBB4
ERK1 = tested on: T1, ERK1
T1 construct: gene MAPK3

ERK2 = tested on: T2, ERK2
T2 construct: gene MAPK1

ERK3 = tested on: T3, ERK3
T3 construct: gene MAPK6

ERK4 = tested on: T4, ERK4
T4 construct: gene MAPK4

ERK5 = tested on: T5, ERK5
T5 construct: gene MAPK7

ERK8 = tested on: T6, ERK8
T6 construct: gene MAPK15

ERN1 = tested on: ERN1
FAK = tested on: T7, FAK
T7 construct: gene PTK2

FER = tested on: FER
FES = tested on: FES
FGFR1 = tested on: FGFR1
FGFR2 = tested on: FGFR2
FGFR3 = tested on: FGFR3
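Also: KINOMEscan kinase panel screen.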

Row | SMILES | %Inh (EPHB2) [%] | %Inh (EPHB3) [%] | %Inh (EPHB4) [%] | %Inh (EPHB6) [%] | %Inh (ERBB2) [%] | %Inh (ERBB3) [%] | %Inh (ERBB4) [%] | %Inh (ERK1) [%] | %Inh (ERK2) [%] | %Inh (ERK3) [%] | %Inh (ERK4) [%] | %Inh (ERK5) [%] | %Inh (ERK8) [%] | %Inh (ERN1) [%] | %Inh (FAK) [%] | %Inh (FER) [%] | %Inh (FES) [%] | %Inh (FGFR1) [%] | %Inh (FGFR2) [%] | %Inh (FGFR3) [%]
1 | Clc1cccc(-c2nc(Nc3ccncc3)c3ccccc3n2)c1 [GW873004] | 2 | 0 | 45 | 0 | 38 | 46 | 0 | 1 | 12 | 0 | 0 | 0 | 23 | 0 | 11 | 16 | 16 | 37 | 11 | 0
2 | NC(=O)c1sc(-n2cnc3ccccc32)cc1OCc1ccccc1F [GSK1024306] | 0 | 1 | 0 | 8 | 47 | 18 | 25 | 0 | 0 | 0 | 0 | 0 | 26 | 0 | 0 | 20 | 0 | 0 | 0 | 4
3 | Fc1ccc(Nc2nccc(-c3c(-c4ccc(Cl)cc4)nn4ncccc34)n2)cc1F [GW829058] | 17 | 15 | 14 | 23 | 21 | 36 | 0 | 6 | 28 | 0 | 23 | 0 | 0 | 48 | 17 | 9 | 19 | 13 | 15 | 9
4 | Clc1ccc(-c2cc(-c3c[nH]nc3-c3ccccn3)ccn2)cc1 [GW681251] | 31 | 15 | 1 | 0 | 17 | 0 | 0 | 0 | 0 | 8 | 6 | 0 | 0 | 0 | 0 | 9 | 0 | 0 | 0 | 1
5 | FC(F)(F)c1ccc(-c2nn3ncccc3c2-c2ccnc(Nc3cccc(C(F)(F)F)c3)n2)cc1 [GW828205] | 1 | 68 | 55 | 0 | 13 | 27 | 35 | 0 | 3 | 0 | 0 | 0 | 0 | 0 | 9 | 2 | 7 | 33 | 100 | 8
6 | Fc1cccc(COc2ccc(Nc3ncnc4sc(-c5ccc[nH]5)cc34)cc2Cl)c1 [GW707818] | 15 | 0 | 0 | 16 | 100 | 0 | 88 | 0 | 0 | 3 | 51 | 6 | 0 | 10 | 0 | 12 | 0 | 0 | 0 | 6
7 | Cc1ccc(C)c(NC(=O)NCCNc2ccnc(Nc3ccc(F)cc3)n2)c1 [GSK1379878] | 0 | 0 | 0 | 11 | 0 | 3 | 38 | 0 | 0 | 0 | 17 | 98.4 | 0 | 0 | 0 | 17 | 0 | 0 | 14 | 0
8 | CCC(CC)(CC)n1cnc2c(N)ncnc21 [SKF-97620] | 0 | 18 | 0 | 9 | 20 | 46 | 32 | 0 | 0 | 0 | 0 | 0 | 1 | 26 | 0 | 0 | 10 | 17 | 100 | 0
9 | FC(F)(F)c1ccc(-c2cc(-c3c[nH]nc3-c3ccccn3)ccn2)cc1 [GW599550] | 0 | 0 | 8 | 37 | 38 | 16 | 0 | 15 | 0 | 0 | 0 | 0 | 0 | 0 | 0 | 32 | 0 | 5 | 0 | 4
10 | C[C@@H]1CCN(C(=O)CO)C[C@@H]1N(C)c1ncnc2[nH]ccc12 | 0 | 0 | 0 | 17 | 19 | 0 | 11 | 0 | 0 | 14 | 19 | 0 | 9 | 0 | 0 | 8 | 0 | 12 | 7 | 0
11 | Cc1cc(N2CCC(NS(=O)(=O)c3ccc(F)cc3)CC2)nc(Nc2cccc(C#N)c2)n1.O=C(O)C(F)(F)F [GSK1653537] | 0 | 1 | 13 | 8 | 13 | 0 | 0 | 0 | 0 | 7 | 0 | 0 | 31 | 0 | 0 | 18 | 26 | 6 | 0 | 16
12 | CNc1nccc(-c2c(-c3ccc(F)cc3)ncn2C2CCN(C)CC2)n1 [SB-222903] | 0 | 2 | 0 | 0 | 0 | 0 | 2 | 1 | 0 | 0 | 0 | 9 | 6 | 0 | 43 | 0 | 0 | 0 | 0 | 0
13 | CC(C)N1CCC(n2cnc(-c3ccc(F)cc3)c2-c2ccnc(N)n2)CC1 [SB-223132] | 32 | 0 | 22 | 0 | 16 | 44 | 0 | 0 | 11 | 0 | 0 | 0 | 4 | 0 | 16 | 8 | 0 | 22 | 10 | 21
14 | CC(=O)Nc1n[nH]c2ncc(-c3ccccc3)cc12 [SB-548492] | 0 | 16 | 14 | 36 | 0 | 0 | 29 | 12 | 11 | 1 | 0 | 0 | 60 | 0 | 0 | 4 | 25 | 4 | 0 | 10
15 | Cl.Cl.c1ccc(-c2cc3ccncc3cc2OC2CCNCC2)cc1 [GSK1122999] | 47 | 17 | 5 | 11 | 10 | 0 | 0 | 0 | 4 | 24 | 8 | 0 | 0 | 0 | 0 | 36 | 0 | 0 | 0 | 11
16 | CS(=O)(=O)CCNCc1ccc(-c2ccc3ncnc(Nc4ccc(OCc5ccccc5)c(Cl)c4)c3c2)o1.Cl [GW574783] | 0 | 18 | 8 | 28 | 100 | 69 | 90.8 | 4 | 0 | 0 | 0 | 0 | 15 | 0 | 11 | 14 | 0 | 0 | 0 | 12
17 | N#Cc1ccc(Oc2ccc(Nc3ncnc4cc[nH]c34)cc2Cl)cc1 | 8 | 21 | 24 | 33 | 79 | 9 | 76 | 0 | 6 | 0 | 17 | 20 | 12 | 8 | 8 | 0 | 17 | 9 | 1 | 8
18 | Cn1ccc2ncnc(Nc3ccc(Oc4cccc(Cl)c4)c(Cl)c3)c21 | 4 | 0 | 0 | 4 | 100 | 17 | 97 | 2 | 35 | 6 | 25 | 22 | 0 | 48 | 0 | 0 | 8 | 1 | 6 | 1
19 | Nc1nccc2scc(-c3ccc4c(c3)CCN4C(=O)Cc3cc(F)ccc3F)c12 [GSK2587663] | 10 | 34 | 27 | 59 | 14 | 0 | 46 | 3 | 0 | 4 | 0 | 0 | 14 | 2 | 0 | 26 | 18 | 0 | 1 | 9
20 | COc1ccc(-c2oc3ncnc(N)c3c2-c2ccc(OC)cc2)cc1 [SB-589132] | 0 | 24 | 5 | 36 | 41 | 46 | 33 | 0 | 0 | 6 | 27 | 0 | 0 | 18 | 0 | 5 | 0 | 0 | 3 | 0
21 | O=C(CCO)NCCn1ccc2ncnc(Nc3ccc(Oc4cccc(C(F)(F)F)c4)c(Cl)c3)c21 | 0 | 2 | 3 | 8 | 100 | 0 | 95.9 | 0 | 9 | 0 | 0 | 5 | 0 | 0 | 0 | 0 | 0 | 0 | 0 | 0
